This note sets out measurements from article PMC4336329 (PLoS ONE, 2015).

Among all 310,000 compounds or so, about 14,000 (4.5%) showed an effect of 50% or more. The effect is printed as a negative number. The sample holds strong results, similar compounds and a random draw of the others, so the mix is not that of the screen.
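Also: peak tail current of the secondary pulse compared with the same well before compound.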

Chain of human ether-à-go-go-related gene (hERG) potassium channel (Q12809 whole entry, looked up): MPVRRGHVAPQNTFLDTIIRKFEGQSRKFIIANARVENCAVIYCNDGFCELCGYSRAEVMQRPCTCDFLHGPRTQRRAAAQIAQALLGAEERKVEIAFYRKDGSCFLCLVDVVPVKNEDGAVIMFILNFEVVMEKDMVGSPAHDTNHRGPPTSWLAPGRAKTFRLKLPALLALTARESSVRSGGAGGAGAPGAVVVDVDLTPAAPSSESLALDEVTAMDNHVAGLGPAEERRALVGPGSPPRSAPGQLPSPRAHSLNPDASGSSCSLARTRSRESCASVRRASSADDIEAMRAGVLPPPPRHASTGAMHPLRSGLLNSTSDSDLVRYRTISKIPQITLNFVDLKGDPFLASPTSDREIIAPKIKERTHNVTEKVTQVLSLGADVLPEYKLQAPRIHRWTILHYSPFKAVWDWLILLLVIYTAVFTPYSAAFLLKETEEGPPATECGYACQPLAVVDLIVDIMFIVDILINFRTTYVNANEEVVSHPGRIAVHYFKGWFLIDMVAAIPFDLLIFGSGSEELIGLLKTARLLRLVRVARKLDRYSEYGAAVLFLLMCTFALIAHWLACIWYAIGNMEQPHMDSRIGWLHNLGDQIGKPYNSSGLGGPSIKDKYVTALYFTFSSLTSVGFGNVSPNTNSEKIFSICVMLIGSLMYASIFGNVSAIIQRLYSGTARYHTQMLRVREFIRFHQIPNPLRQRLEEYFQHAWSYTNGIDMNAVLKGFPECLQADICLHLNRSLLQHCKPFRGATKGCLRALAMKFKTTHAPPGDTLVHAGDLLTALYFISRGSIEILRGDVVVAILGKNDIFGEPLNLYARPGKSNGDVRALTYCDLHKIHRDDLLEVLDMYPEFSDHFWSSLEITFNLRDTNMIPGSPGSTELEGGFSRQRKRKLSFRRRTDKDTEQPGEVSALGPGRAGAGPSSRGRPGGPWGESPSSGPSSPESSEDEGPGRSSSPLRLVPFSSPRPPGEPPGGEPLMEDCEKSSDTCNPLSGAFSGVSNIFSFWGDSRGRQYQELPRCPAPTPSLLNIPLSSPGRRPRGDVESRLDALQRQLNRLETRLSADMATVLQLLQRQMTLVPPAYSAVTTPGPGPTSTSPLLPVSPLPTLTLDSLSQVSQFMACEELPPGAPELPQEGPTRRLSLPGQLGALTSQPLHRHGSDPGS

This test concerns the target human ether-à-go-go-related gene (hERG) potassium channel (human, UniProt Q12809). Description: primary screen, population patch clamp on CHO cells stably expressing hERG; higher = less effect of the substance.
Consider `CC(C)OCCCn1c(=N)c(S(=O)(=O)c2ccccc2)cc2c(=O)n3ccccc3nc21`, for which the “hERG current change (%, negative = inhibition) at 10uM” value was -43.6%. Regarding `COCCN(C(=S)Nc1cccc(Cl)c1C)C(C)c1ccco1` (stereo not shown), the “hERG current change (%, negative = inhibition) at 10uM” value came out at -15.4%. Regarding `COc1ccc(N2CCN(C(=O)CCCC3=NS(=O)(=O)c4ccccc4N3)CC2)cc1`, the “hERG current change (%, negative = inhibition) at 10uM” value was -7.68%. Under `Cc1ccc(Cn2c(=N)c(C(=O)NCC3CCCO3)cc3c(=O)n4cccc(C)c4nc32)cc1` (stereo not shown) stands -81.5%.

Take `O=C(CSc1nc(-c2ccccc2)cs1)Nc1cccc([N+](=O)[O-])c1`: the “hERG current change (%, negative = inhibition) at 10uM” value is given as 6.45%. Under `CCOc1cc(C(=O)N2CCC3(CC2)OCCO3)cc(OCC)c1OCC` stands -12.5%; under `O=C(O)C(=O)O.OC(CNC1CCCc2ccccc21)COc1c(Cl)cccc1Cl` (stereo not shown), -56.5%; under `CC(C)(C)c1ccc(S(=O)(=O)/N=C2\C=C(NS(=O)(=O)c3ccccc3)C(=O)c3ccccc32)cc1`, -2.61%.

With `Br.COc1cccc(CNCC2CCCO2)c1` (stereo not shown), the “hERG current change (%, negative = inhibition) at 10uM” value came to 13.9%.

`O=C(NN=C1CCCCCCCCCCC1)c1cccnc1`: the “hERG current change (%, negative = inhibition) at 10uM” value is 19.8%. On to `COc1ccc(C)cc1Nc1n[n+](-c2ccccc2)c(-c2ccc(SC)cc2)s1.[Cl-]`, for which the “hERG current change (%, negative = inhibition) at 10uM” value is recorded as -1.4%. Under `O=C(N/C(=C\c1ccc([N+](=O)[O-])cc1)C(=O)N1CCCCC1)c1ccc(Br)o1` stands -72%; under `CC1(C)Cc2cccc(OCC(=O)N3CCN(c4cccc(C(F)(F)F)c4)CC3)c2O1`, 1.57%; under `CN(C)CCNC(=O)c1cc(Sc2ccc(F)cc2)nc2ccccc12`, -72.5%. Under `CCN(CC)S(=O)(=O)c1ccc(Cl)c(C(=O)Oc2cccnc2)c1` stands -36.8%; under `CCOC(=O)C1(Cc2ccccc2)CCCN(C(=O)c2ccc(-n3ccnc3)cc2)C1` (stereo not shown), -58.4%; under `CCn1c(SCC(=O)Nc2ccccc2Cl)nnc1C1CC1`, 6.78%. Take `Cc1ccc(-c2nn(-c3ccccc3)cc2CNCc2ccccc2)cc1.Cl`: the “hERG current change (%, negative = inhibition) at 10uM” value is 7.42%. As to `CCC(=O)N1CCc2cc(S(=O)(=O)N3CCCCCC3)ccc21`, the “hERG current change (%, negative = inhibition) at 10uM” value is 12.6%.

For `O=c1[nH][nH]c(-c2ccccc2)c1C=Nc1ccc(Cl)cc1`, the “hERG current change (%, negative = inhibition) at 10uM” value is -23%.

Consider `O=[N+]([O-])c1ccc(CSc2nc3ncc(Br)cc3[nH]2)cc1`, for which the “hERG current change (%, negative = inhibition) at 10uM” value is recorded as 6.04%.

For the compound `CC(=O)Nc1ccc(C(=O)OC2CCOC2=O)cc1` (stereo not shown), the “hERG current change (%, negative = inhibition) at 10uM” value is given as 12.5%. Under `CCOC(=O)N1CCN(C(=O)c2ccc(S(=O)(=O)NCc3ccco3)cc2)CC1` stands -2%; under `O=C(CN1C2CCCC1CC(NC(=O)C1CCCCC1)C2)Nc1ccccc1` (stereo not shown), -27%. As to `CCC1(c2ccccc2)NC(=O)N(CC(=O)Nc2ccc(Cl)c(S(=O)(=O)N3CCCCC3)c2)C1=O` (stereo not shown), the “hERG current change (%, negative = inhibition) at 10uM” value is listed as 12.4%.

In the case of `CCCCNC(=O)C1CCN(Cc2ccccn2)CC1`, the “hERG current change (%, negative = inhibition) at 10uM” value is on record as 12%.

On to `O=C(NCCCN=C1NS(=O)(=O)c2ccccc21)c1ccc(S(=O)(=O)N2CCOCC2)cc1`, for which the “hERG current change (%, negative = inhibition) at 10uM” value is listed as 4.24%. On to `N#CCSc1ccccc1NC(=O)COc1ccc(-c2nnco2)cc1`, for which the “hERG current change (%, negative = inhibition) at 10uM” value is -66.3%.

As to `O=C(N/C(=C\c1ccccc1)C(=O)N1CCCCC1)c1ccc(Br)o1`, the “hERG current change (%, negative = inhibition) at 10uM” value is given as 15.8%. On to `CCOC(=O)c1ccc2cccc(C)n2c1=O`, for which the “hERG current change (%, negative = inhibition) at 10uM” value is 3.05%. Take `Cc1cccc(N2CCN(CC(=O)NCc3ccc(Cl)cc3)CC2)c1C`: the “hERG current change (%, negative = inhibition) at 10uM” value is recorded as -29.2%. For `COc1ccccc1CNC(=O)Cn1nnc(-c2ccncc2)n1`, the “hERG current change (%, negative = inhibition) at 10uM” value was 1.05%. For `CC1=C(c2ccccc2)[N+](=O)C2(CCCCC2)N1[O-]`, the “hERG current change (%, negative = inhibition) at 10uM” value was found to be -4.49%. As for `NNC(=O)c1ccc2[nH]c3c(c2c1)CCCC3`, the “hERG current change (%, negative = inhibition) at 10uM” value came to 5.31%. Consider `O=C(COC(=O)c1cc([N+](=O)[O-])ccc1N1CCOCC1)Nc1cccc(F)c1`, for which the “hERG current change (%, negative = inhibition) at 10uM” value is recorded as -28.5%. Under `COc1cccc2cc(C(C)N(CCCN3CCOCC3)C(=S)Nc3ccccc3C)oc12` (stereo not shown) stands -7.78%. With `COc1ccc(-n2nc(C(=O)NCC(=O)N3CCN(c4ccccn4)CC3)c3ccccc3c2=O)cc1`, the “hERG current change (%, negative = inhibition) at 10uM” value was -34.3%.

On to `O=C1c2ccccc2N2C(=O)c3ccccc3C2N1Cc1ccccc1` (stereo not shown), for which the “hERG current change (%, negative = inhibition) at 10uM” value is -57.9%. With `CCCSc1cc(N2CCN(C)CC2)nc(-c2ccc(OC)cc2)n1.Cl`, the “hERG current change (%, negative = inhibition) at 10uM” value is reported as -29.2%. As for `Cc1nc2ccccc2c(N)c1C(=O)/C=C/c1ccccc1`, the “hERG current change (%, negative = inhibition) at 10uM” value is -79.7%. Regarding `O=C(O)CCS(=O)(=O)c1ccc(-c2ccccc2)cc1`, the “hERG current change (%, negative = inhibition) at 10uM” value was 19.3%.

Take `CC(/C=C/c1ccco1)=N/NC(=O)OC(C)(C)C`: the “hERG current change (%, negative = inhibition) at 10uM” value came to 3.46%.

With `CC1CN(c2ccnc3cc(Cl)ccc23)CC(C)O1` (stereo not shown), the “hERG current change (%, negative = inhibition) at 10uM” value is given as -39.7%. Under `COc1ccc(N(CC(=O)Nc2ccc(F)c(F)c2)S(=O)(=O)c2c(C)n[nH]c2C)cc1` stands 18.5%; under `CCOC(=O)N1CCN(Cc2cn[nH]c2-c2cc3ccccc3o2)CC1`, -34.4%; under `Cc1ccc(C(=O)NCCNS(=O)(=O)c2ccccc2)cn1`, 12.7%.

Regarding `CCOC(=O)c1c(C)n(C)c2c1cc(OC(C)=O)c1ccccc12`, the “hERG current change (%, negative = inhibition) at 10uM” value was 19.7%.

For `Cc1ccc(Cn2c(CN(C)Cc3ccccc3)nc3c2c(=O)n(C)c(=O)n3C)cc1`, the “hERG current change (%, negative = inhibition) at 10uM” value is reported as -21.5%. Under `CCN(CC)C(=O)c1cn(-c2ccccc2)nc1-c1ccc2c(c1)OCCO2` stands -3.56%; under `CCN1CCN(Cc2nc(N)nc(Nc3ccc(C)c(C)c3)n2)CC1`, -65.8%.

For `COc1ccc(S(=O)(=O)CC(=O)c2cc3cccc(C)c3oc2=O)cc1`, the “hERG current change (%, negative = inhibition) at 10uM” value is recorded as 5.51%.

With `COc1ccc(N2C(=O)CC(NNC(=O)c3cc(C)oc3C)C2=O)cc1` (stereo not shown), the “hERG current change (%, negative = inhibition) at 10uM” value was found to be 23.6%.

For the compound `O=C(CN1CCCC1)Nc1ccc(Cl)cc1C(=O)c1ccccc1.O=C(O)C(=O)O`, the “hERG current change (%, negative = inhibition) at 10uM” value was -46.8%. Under `Cc1cn2c(-c3ccncc3)nnc2s1` stands 7.96%. Under `CCOc1ccc2nc(C(=O)N3CCCC(C)C3)sc2c1` (stereo not shown) stands -2.28%; under `COC(=O)c1ccc(-n2nnnc2SCC(=O)Nc2cc(OC)ccc2OC)cc1`, 2.37%. In the case of `Cc1cccn2c(=O)nc(SCC(=O)N3CCC(Cc4ccccc4)CC3)nc12`, the “hERG current change (%, negative = inhibition) at 10uM” value was -78.9%. `CCc1cc(=O)oc2cc(C)cc(OCC(=O)NCC3CCC(C(=O)O)CC3)c12` (stereo not shown): the “hERG current change (%, negative = inhibition) at 10uM” value was 4.34%. Under `CCn1cc(/C=C/C(=O)Nc2ccn(Cc3c(F)c(F)cc(F)c3F)n2)cn1` stands -14.9%. Consider `O=C(CN1N=C(c2ccc(Cl)cc2)CCC1=O)NCc1cccnc1`, for which the “hERG current change (%, negative = inhibition) at 10uM” value is -26.4%.

For the compound `COc1ccc(C(=O)Nc2ccc(SC(F)F)cc2)cc1`, the “hERG current change (%, negative = inhibition) at 10uM” value is recorded as -2.14%.

In the case of `CCCN1C2CCCC1CC(NC(=S)Nc1cc(C)cc(C)c1)C2` (stereo not shown), the “hERG current change (%, negative = inhibition) at 10uM” value is on record as -83.7%. Under `Cn1c(=O)c2c(nc(CN3CCN(Cc4ccccc4)CC3)n2Cc2ccc(F)cc2)n(C)c1=O` stands -67.2%; under `Cc1ccc(C(C(=O)NCc2ccccc2)N(C(=O)c2csnn2)c2cccc3ccccc23)o1` (stereo not shown), -13.2%. Regarding `O=C(COc1cccnc1[N+](=O)[O-])Nc1ccc2c(c1)OCO2`, the “hERG current change (%, negative = inhibition) at 10uM” value was 6.1%. With `CCCNCc1cc(Br)ccc1OCC(=O)NCCc1ccccc1`, the “hERG current change (%, negative = inhibition) at 10uM” value was -63.5%. Under `Oc1ccc(-c2nnc(SCc3ccccc3)o2)cc1` stands -8.15%; under `CCOc1ccc(S(=O)(=O)N2CCOCC2)cc1NC(=O)CN1C(=O)NC(C)(c2ccccc2)C1=O` (stereo not shown), -52.6%; under `Cc1ccc2ncnc(NCCCN3CCOCC3)c2c1`, -13.6%. Under `COc1ccc(C(=O)Nc2ccc3nc(N4CCN(C)CC4)cc(C)c3c2)c(OC)c1` stands -0.388%; under `CCOC(=O)C1CCN(C(=O)C2CCN(S(=O)(=O)CC)CC2)CC1`, -2.7%; under `CS(=O)CSc1nc2c(cc1C#N)CCCC2` (stereo not shown), -25%. Under `Clc1c(-c2nnc3n2CCC3)sc2ccccc12` stands 10.4%; under `COc1cc(/C=C2\SC(=O)NC2=O)ccc1Oc1cnccn1`, 2.14%; under `Cc1n[nH]c(C)c1S(=O)(=O)N1CCC(C(=O)N2CCn3c2nc2ccccc23)CC1`, -3.79%.

Consider `O=[N+]([O-])c1nn(-c2ccccc2)n(O)c1=NC1CCN(Cc2ccccc2)CC1`, for which the “hERG current change (%, negative = inhibition) at 10uM” value was -58.1%.

Take `COC(=O)C1=C[C@@H](C(=O)OC)[C@@H]2C3=C(C(=O)[C@]2(CC(C)C)NC(=O)c2ccccc2)[C@H](C)n2c(=O)n(-c4ccccc4)c(=O)n2[C@@H]3C1`: the “hERG current change (%, negative = inhibition) at 10uM” value worked out at -8.87%. Under `Cc1cc(C)c(OCCCCN2CCNCC2)c(C)c1.O=C(O)C(=O)O` stands 9.44%; under `O=C(c1cccs1)N1CCCC(N2CCN(c3ccc(F)cc3)CC2)C1` (stereo not shown), -65.7%; under `CCOC(=O)N1CCC(Nc2c(N3CCN(c4cc(Cl)ccc4C)CC3)c(=O)c2=O)CC1`, -80.4%. As to `OCC(O)CN(c1ccccc1)c1ccccc1` (stereo not shown), the “hERG current change (%, negative = inhibition) at 10uM” value was 2.58%. Under `COc1ccccc1N1CCN(Cc2ccc(SC)cc2)CC1.O=C(O)C(=O)O` stands -72.9%; under `O=C(C1=C[C@@H](c2csc3ccccc23)C[C@@H](OCc2ccc(CO)cc2)O1)N1CCOCC1`, -27.5%; under `Cc1ccc(Cl)cc1NC(=O)C1CCCN1S(=O)(=O)c1ccc(-c2ccc(=O)[nH]n2)s1` (stereo not shown), -65.4%. Regarding `CC(Sc1nncn1C)C(=O)NCc1ccc2c(c1)OCO2` (stereo not shown), the “hERG current change (%, negative = inhibition) at 10uM” value is recorded as 34.9%. On to `Cc1c(C(=O)NCc2ccco2)oc2c(F)cccc12`, for which the “hERG current change (%, negative = inhibition) at 10uM” value was 1.08%.

Regarding `COc1cccc(CN(C(=O)Cn2nnc(-c3ccccc3F)n2)C(C(=O)NC(C)(C)C)c2ccncc2)c1` (stereo not shown), the “hERG current change (%, negative = inhibition) at 10uM” value is -18.7%. Under `COc1ccc(C2=Nn3c(nnc3-c3cc(C)[nH]n3)SC2)cc1` stands -64%.
